Measured values taken from PubChem BioAssay (EPA / NIEHS).
Active and inactive are the calls of the source. Rule for the calls: active = hit-call score of the fitted dose curve at least 0.9, where 1 is the maximum; inactive = score below 0.9.

Key:
Settings in all cases: mRNA level, 48 h; actives raise or lower the signal
[1] = read-out: matrix metalloproteinase-3 (MMP3), MMP3 (gene 4314); experiment: LTEA_HepaRG_MMP3: Life Technologies and Expression Analysis (LTEA) Assay for matrix metalloproteinase-3 (MMP3) using HepaRG (AID 2283519)
Outline: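 Differentiated human HepaRG cells, plated 48 h on collagen I, were exposed in duplicate for 48 h in serum-free induction medium to eight half-log concentrations up to 100 uM in 0.5% DMSO. MMP3 mRNA was quantified by TaqMan qRT-PCR, normalised to ACTB, GAPDH and POLR2A.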

[2] = read-out: Paternally Expressed 10 (PEG10), PEG10 (gene 23089); experiment: LTEA_HepaRG_PEG10: Life Technologies and Expression Analysis (LTEA) Assay for Paternally Expressed 10 (PEG10) using HepaRG (AID 2283520)
Outline: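 Differentiated HepaRG cells, plated 48 h then switched to serum-free induction medium, were exposed in duplicate for 48 h to eight half-log concentrations topping at 100 uM in 0.5% DMSO. PEG10 mRNA was quantified by TaqMan qRT-PCR, normalised to ACTB, GAPDH and POLR2A.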

[3] = read-out: Nuclear factor NF-kappa-B p105 subunit (Homo sapiens) (UniProt P19838); experiment: LTEA_HepaRG_NFKB1: Life Technologies and Expression Analysis (LTEA) Assay for Nuclear Factor Kappa B Subunit 1 (NFKB1) using HepaRG (AID 2283521);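 note: TaqMan qRT-PCR transcript normalised to ACTB GAPDH and POLR2A housekeeping genes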
Outline: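 Human HepaRG cells receive eight half-log concentrations, highest 100 uM, for 48 h. NFKB1 expression is then quantified by qRT-PCR and analysed for up- or down-regulation relative to 0.5% DMSO vehicle.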

[4] = read-out: Protein phosphatase 2A (PPP2R4), PTPA (gene 5524); experiment: LTEA_HepaRG_PPP2R4: Life Technologies and Expression Analysis (LTEA) Assay for Protein phosphatase 2A (PPP2R4) using HepaRG (AID 2283522)
Outline: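 Differentiated HepaRG cells in serum-free induction medium were exposed in duplicate for 48 h to eight concentrations, top 100 uM with half-log dilutions, in 0.5% DMSO. PPP2R4 mRNA was quantified by TaqMan qRT-PCR, normalized to ACTB, GAPDH and POLR2A.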

[5] = read-out: Phosphatase and tensin (PTEN), PTEN (gene 5728); experiment: LTEA_HepaRG_PTEN: Life Technologies and Expression Analysis (LTEA) Assay for Phosphatase and tensin (PTEN) using HepaRG (AID 2283523)
Outline: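 Differentiated human HepaRG cells, plated 48 h then switched to serum-free induction medium, were exposed in duplicate for 48 h to eight half-log concentrations up to 100 uM in 0.5% DMSO. PTEN mRNA measured by TaqMan qRT-PCR, normalized to ACTB/GAPDH/POLR2A, bidirectional fit versus DMSO.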

[6] = read-out: solute carrier (SLC22A1), SLC22A1 (gene 6580); experiment: LTEA_HepaRG_SLC22A1: Life Technologies and Expression Analysis (LTEA) Assay for solute carrier (SLC22A1) using HepaRG (AID 2283524)
Outline: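 Human HepaRG cells were plated 48 h, switched to serum-free induction medium, then exposed in duplicate for 48 h to 8-point half-log series from 100 uM in 0.5% DMSO. SLC22A1 mRNA measured by qRT-PCR, normalized to ACTB/GAPDH/POLR2A, fitted bidirectionally versus DMSO.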

[7] = read-out: Pyruvate Dehydrogenase Kinase 4 (PDK4), PDK4 (gene 5166); experiment: LTEA_HepaRG_PDK4: Life Technologies and Expression Analysis (LTEA) Assay for Pyruvate Dehydrogenase Kinase 4 (PDK4) using HepaRG (AID 2283525)
Outline: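 Differentiated human HepaRG cells, pre-cultured 48 h, were exposed in duplicate for 48 h in serum-free induction medium to eight half-log concentrations up to 100 uM in 0.5% DMSO. PDK4 mRNA was quantified by qRT-PCR, normalized to ACTB, GAPDH and POLR2A, bidirectional fitting versus DMSO.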

[8] = read-out: NAD(P)H dehydrogenase [quinone] 1 (NQO1), NQO1 (gene 1728); experiment: LTEA_HepaRG_NQO1: Life Technologies and Expression Analysis (LTEA) Assay for NAD(P)H dehydrogenase [quinone] 1 (NQO1) using HepaRG (AID 2283526)
Outline: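 Differentiated HepaRG cells, plated 48 h and then switched to serum-free induction medium, were exposed in duplicate for 48 h to 8-point half-log concentrations up to 100 uM in 0.5% DMSO. mRNA measured by qRT-PCR, normalized to ACTB, GAPDH, POLR2A; bidirectional fit versus DMSO.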

[9] = read-out: Nuclear factor erythroid 2-related factor 2 (Homo sapiens) (UniProt Q16236); experiment: LTEA_HepaRG_NFE2L2: Life Technologies and Expression Analysis (LTEA) Assay for Nuclear factor erythroid 2-related factor 2 (NFE2L2) Transcription Factor using HepaRG (AID 2283527);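 for outcome: TaqMan qRT-PCR transcript level normalised to ACTB GAPDH and POLR2A housekeeping genes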
Outline: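 Differentiated human HepaRG cells in serum-free induction medium were exposed for 48 h to eight concentrations (top 100 uM, half-log dilutions, 0.5% DMSO), in duplicate. NFE2L2 mRNA was quantified by TaqMan qRT-PCR, normalized to ACTB, GAPDH and POLR2A, with bidirectional fitting versus DMSO.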

[10] = read-out: succinate dehydrogenase complex iron sulfur subunit B (SDHB), SDHB (gene 6390); experiment: LTEA_HepaRG_SDHB: Life Technologies and Expression Analysis (LTEA) Assay for succinate dehydrogenase complex iron sulfur subunit B (SDHB) using HepaRG (AID 2283528)
Outline: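 A human HepaRG culture in serum-free induction medium received test chemicals for 48 h over an eight-point range capped at 100 uM. SDHB expression change was quantified by qRT-PCR.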

[11] = read-out: Signal transducer and activator of transcription 3 (Homo sapiens) (UniProt P40763); experiment: LTEA_HepaRG_STAT3: Life Technologies and Expression Analysis (LTEA) Assay for Signal transducer and activator of transcription (STAT3) using HepaRG (AID 2283529)
Outline: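 Differentiated human HepaRG cells in serum-free induction medium were exposed in duplicate for 48 h to eight half-log concentrations up to 100 uM in 0.5% DMSO. STAT3 mRNA was quantified by TaqMan qRT-PCR, normalized to ACTB, GAPDH and POLR2A, and fitted bidirectionally against DMSO.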

[12] = read-out: solute carrier (SLCO1B1), SLCO1B1 (gene 10599); experiment: LTEA_HepaRG_SLCO1B1: Life Technologies and Expression Analysis (LTEA) Assay for solute carrier (SLCO1B1) using HepaRG (AID 2283530)
Outline: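 Gain or loss of SLCO1B1 mRNA is fitted against the 0.5% DMSO vehicle in human HepaRG liver cells treated 48 h at up to 100 uM in half-log steps. Expression comes from qRT-PCR normalized to endogenous controls.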

[13] = read-out: Transforming Growth Factor (TGFA), TGFA (gene 7039); experiment: LTEA_HepaRG_TGFA: Life Technologies and Expression Analysis (LTEA) Assay for Transforming Growth Factor (TGFA) using HepaRG (AID 2283532)
Outline: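 Differentiated human HepaRG cells, plated 48 h then switched to serum-free induction medium, were exposed in duplicate for 48 h to 8-point half-log series from 100 uM in 0.5% DMSO. TGFA mRNA measured by qRT-PCR, normalized to ACTB/GAPDH/POLR2A, bidirectional fit versus DMSO.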

[14] = read-out: Transforming Growth Factor (TGFB1), TGFB1 (gene 7040); experiment: LTEA_HepaRG_TGFB1: Life Technologies and Expression Analysis (LTEA) Assay for Transforming Growth Factor (TGFB1) Transporter using HepaRG (AID 2283533)
Outline: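 Expression change of TGFB1 in human HepaRG cells is measured after a 48 h chemical exposure, up to 100 uM in 0.5% DMSO vehicle. Curves are fitted in both directions relative to the DMSO baseline.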

TIMP1, TIMP1 (gene 7076) = experiment: LTEA_HepaRG_TIMP1: Life Technologies and Expression Analysis (LTEA) Assay for TIMP1 using HepaRG (AID 2283534);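 note: TaqMan qRT-PCR signal normalized to ACTB GAPDH and POLR2A housekeeping genes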
Outline: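 We dosed human liver HepaRG cultures for 48 hours with up to 100 uM test chemical and measured TIMP1 expression by qRT-PCR. Activity in either direction is fitted relative to the 0.5% DMSO vehicle.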

[15] = read-out: Tumor necrosis factor receptor 1 (TNFRSF1A), TNFRSF1A (gene 7132); experiment: LTEA_HepaRG_TNFRSF1A: Life Technologies and Expression Analysis (LTEA) Assay for Tumor necrosis factor receptor 1 (TNFRSF1A) using HepaRG (AID 2283535)
Outline: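 Expression of TNFRSF1A in human HepaRG liver cells was measured by qRT-PCR 48 h after chemical dosing (maximum 100 uM). Bidirectional curve fitting used 0.5% DMSO as baseline.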

[16] = read-out: Thyroid Hormone Responsive (THRSP), THRSP (gene 7069); experiment: LTEA_HepaRG_THRSP: Life Technologies and Expression Analysis (LTEA) Assay for Thyroid Hormone Responsive (THRSP) using HepaRG (AID 2283536)
Outline: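 Differentiated human HepaRG cells were exposed in duplicate for 48 h in serum-free induction medium to eight concentrations (top 100 uM, half-log steps, 0.5% DMSO). Expression was quantified by TaqMan qRT-PCR, normalized to ACTB, GAPDH and POLR2A, with bidirectional fitting against DMSO.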

[17] = read-out: Cellular tumor antigen p53 (Homo sapiens) (UniProt P04637); experiment: LTEA_HepaRG_TP53: Life Technologies and Expression Analysis (LTEA) Assay for Tumor Protein P53 (TP53) using HepaRG (AID 2283537)
Outline: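 Gain or loss of TP53 mRNA signal is scored relative to 0.5% DMSO after 48 h chemical treatment of HepaRG liver cells, tested in duplicate at eight half-log concentrations up to 100 uM.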

[18] = read-out: sulfotransferase 2A1 (SULT2A1), SULT2A1 (gene 6822); experiment: LTEA_HepaRG_SULT2A1: Life Technologies and Expression Analysis (LTEA) Assay for sulfotransferase 2A1 (SULT2A1) using HepaRG (AID 2283531)
Outline: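 Cells were plated and cultured 48 h, switched to serum-free induction medium, then dosed in duplicate for 48 h (8 concentrations, max 100 uM). RNA was isolated and SULT2A1 expression measured by qRT-PCR; gain or loss of signal fitted relative to DMSO.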

[19] = read-out: UDP glucuronosyltransferase (UGT1A1), UGT1A1 (gene 54658); experiment: LTEA_HepaRG_UGT1A1: Life Technologies and Expression Analysis (LTEA) Assay for UDP glucuronosyltransferase (UGT1A1) using HepaRG (AID 2283538)
Outline: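 Differentiated human HepaRG cells in serum-free induction medium were exposed in duplicate for 48 h to eight half-log concentrations up to 100 uM in 0.5% DMSO. UGT1A1 mRNA was quantified by TaqMan qRT-PCR, normalized to ACTB, GAPDH and POLR2A, and fitted bidirectionally against DMSO.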

Signal transducer and activator of transcription 3 (Homo sapiens), sequence (P40763 whole entry, looked up): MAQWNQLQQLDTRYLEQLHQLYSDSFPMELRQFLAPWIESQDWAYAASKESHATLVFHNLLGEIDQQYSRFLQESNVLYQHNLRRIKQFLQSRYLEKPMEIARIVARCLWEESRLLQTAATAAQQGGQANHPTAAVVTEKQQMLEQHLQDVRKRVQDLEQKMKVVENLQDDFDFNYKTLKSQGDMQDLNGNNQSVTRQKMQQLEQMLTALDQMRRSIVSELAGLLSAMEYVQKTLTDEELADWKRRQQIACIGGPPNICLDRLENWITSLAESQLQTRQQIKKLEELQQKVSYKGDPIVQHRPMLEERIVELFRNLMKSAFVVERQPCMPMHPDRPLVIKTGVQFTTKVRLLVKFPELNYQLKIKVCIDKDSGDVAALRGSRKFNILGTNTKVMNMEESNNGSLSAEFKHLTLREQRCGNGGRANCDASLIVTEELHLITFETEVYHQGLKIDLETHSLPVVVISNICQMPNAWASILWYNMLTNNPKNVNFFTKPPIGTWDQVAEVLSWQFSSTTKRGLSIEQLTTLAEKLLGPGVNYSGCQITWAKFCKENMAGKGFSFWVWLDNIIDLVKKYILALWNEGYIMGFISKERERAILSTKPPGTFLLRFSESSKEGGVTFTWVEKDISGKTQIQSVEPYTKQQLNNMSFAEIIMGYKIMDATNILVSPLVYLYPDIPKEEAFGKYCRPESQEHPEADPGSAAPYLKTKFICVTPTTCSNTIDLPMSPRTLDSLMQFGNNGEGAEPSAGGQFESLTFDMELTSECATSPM
Cellular tumor antigen p53 (Homo sapiens), sequence (P04637 whole entry, looked up): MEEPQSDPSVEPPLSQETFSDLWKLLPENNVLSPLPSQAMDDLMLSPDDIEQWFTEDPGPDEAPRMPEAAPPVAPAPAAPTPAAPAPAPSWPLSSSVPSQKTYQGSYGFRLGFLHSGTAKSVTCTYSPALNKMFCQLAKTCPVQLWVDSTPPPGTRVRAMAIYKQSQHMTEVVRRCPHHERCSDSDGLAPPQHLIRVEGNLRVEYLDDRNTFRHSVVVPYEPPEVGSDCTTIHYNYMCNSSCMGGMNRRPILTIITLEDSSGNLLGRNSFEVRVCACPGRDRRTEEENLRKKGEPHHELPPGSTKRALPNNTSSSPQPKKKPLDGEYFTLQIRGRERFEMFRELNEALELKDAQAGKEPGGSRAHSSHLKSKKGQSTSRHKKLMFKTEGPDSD
Nuclear factor erythroid 2-related factor 2 (Homo sapiens), sequence (Q16236 whole entry, looked up): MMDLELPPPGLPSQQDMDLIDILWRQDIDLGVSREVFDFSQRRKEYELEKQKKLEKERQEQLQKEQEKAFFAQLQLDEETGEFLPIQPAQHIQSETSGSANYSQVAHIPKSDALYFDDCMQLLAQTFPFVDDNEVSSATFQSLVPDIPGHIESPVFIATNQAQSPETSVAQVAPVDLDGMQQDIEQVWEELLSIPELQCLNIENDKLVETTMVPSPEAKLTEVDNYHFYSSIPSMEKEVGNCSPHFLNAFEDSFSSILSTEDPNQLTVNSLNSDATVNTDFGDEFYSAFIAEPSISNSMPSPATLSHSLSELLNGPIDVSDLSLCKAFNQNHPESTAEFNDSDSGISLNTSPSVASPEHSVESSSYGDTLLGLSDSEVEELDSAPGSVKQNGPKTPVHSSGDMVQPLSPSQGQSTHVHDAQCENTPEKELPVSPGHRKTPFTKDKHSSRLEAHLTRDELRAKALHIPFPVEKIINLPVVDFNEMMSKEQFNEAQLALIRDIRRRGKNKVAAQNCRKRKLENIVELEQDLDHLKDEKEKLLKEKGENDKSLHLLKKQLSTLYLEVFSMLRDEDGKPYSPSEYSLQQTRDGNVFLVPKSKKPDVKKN
Nuclear factor NF-kappa-B p105 subunit (Homo sapiens), sequence (P19838 whole entry, looked up): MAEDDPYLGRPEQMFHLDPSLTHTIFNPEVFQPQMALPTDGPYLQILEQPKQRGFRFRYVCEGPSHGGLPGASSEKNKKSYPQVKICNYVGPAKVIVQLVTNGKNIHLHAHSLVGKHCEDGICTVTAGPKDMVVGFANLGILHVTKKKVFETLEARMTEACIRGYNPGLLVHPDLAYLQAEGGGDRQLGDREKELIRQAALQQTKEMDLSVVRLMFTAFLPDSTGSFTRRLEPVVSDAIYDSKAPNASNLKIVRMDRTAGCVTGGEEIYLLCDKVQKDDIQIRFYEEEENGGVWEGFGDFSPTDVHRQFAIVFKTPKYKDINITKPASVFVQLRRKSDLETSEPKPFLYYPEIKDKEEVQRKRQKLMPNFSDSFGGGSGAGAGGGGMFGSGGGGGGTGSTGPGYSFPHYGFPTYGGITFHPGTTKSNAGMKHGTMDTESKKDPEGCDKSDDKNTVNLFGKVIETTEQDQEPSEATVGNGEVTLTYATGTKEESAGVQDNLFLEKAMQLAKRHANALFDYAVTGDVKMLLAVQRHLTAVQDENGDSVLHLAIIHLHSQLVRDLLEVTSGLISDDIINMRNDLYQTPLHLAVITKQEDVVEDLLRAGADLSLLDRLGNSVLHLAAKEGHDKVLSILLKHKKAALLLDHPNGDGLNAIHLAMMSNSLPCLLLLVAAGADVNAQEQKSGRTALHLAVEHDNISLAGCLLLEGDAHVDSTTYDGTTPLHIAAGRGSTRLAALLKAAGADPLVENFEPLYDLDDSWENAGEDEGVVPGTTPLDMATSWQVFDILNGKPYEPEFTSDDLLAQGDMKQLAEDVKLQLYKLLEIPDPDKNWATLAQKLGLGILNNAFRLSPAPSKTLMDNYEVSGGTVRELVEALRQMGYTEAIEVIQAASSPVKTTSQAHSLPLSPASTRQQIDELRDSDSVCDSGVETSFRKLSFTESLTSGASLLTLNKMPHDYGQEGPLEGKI

CC(C)(C)C(=O)C(Oc1ccc(Cl)cc1)n1cncn1 (stereo unspecified)
outcome [1]: inactive | outcome [2]: inactive | outcome [3]: inactive | outcome [4]: inactive | outcome [5]: inactive | outcome [6]: inactive | outcome [7]: inactive | outcome [8]: inactive | outcome [9]: inactive | outcome [10]: inactive | outcome [11]: inactive | outcome [12]: inactive | outcome [13]: inactive | outcome [14]: inactive | outcome (TIMP1, TIMP1 (gene 7076)): inactive | outcome [15]: inactive | AC50 [16]: 33 µM (active) | outcome [17]: inactive

C=CCOC(=O)C(C)(C)OC(=O)c1cc(-n2c(=O)cc(C(F)(F)F)n(C)c2=O)ccc1Cl
outcome [1]: inactive | outcome [2]: inactive | outcome [4]: inactive | outcome [5]: inactive | outcome [6]: inactive | outcome [7]: inactive | outcome [8]: inactive | outcome [9]: inactive | outcome [10]: inactive | outcome [11]: inactive | outcome [12]: inactive | outcome [18]: inactive | outcome [13]: inactive | outcome [14]: inactive | outcome [15]: inactive | outcome [16]: inactive | outcome [17]: inactive

CCC(C)n1c(=O)[nH]c(C)c(Br)c1=O (stereo unspecified)
outcome [1]: inactive | AC50 [2]: 21.1 µM (active) | outcome [3]: inactive | outcome [4]: inactive | outcome [5]: inactive | AC50 [6]: 19.2 µM (active) | AC50 [7]: 50 µM (active) | AC50 [9]: 7.04 µM (active) | outcome [10]: inactive | AC50 [11]: 31.8 µM (active) | AC50 [12]: 29 µM (active) | AC50 [18]: 24.9 µM (active) | outcome [13]: inactive | outcome [14]: inactive | outcome [15]: inactive | AC50 [16]: 18.5 µM (active) | outcome [17]: inactive

CCOP(=O)(OCC)Oc1nc(Cl)c(Cl)cc1Cl
AC50 [1]: 62.7 µM (active) | AC50 [2]: 59.6 µM (active) | outcome [3]: inactive | AC50 [4]: 76.6 µM (active) | outcome [5]: inactive | AC50 [6]: 92.2 µM (active) | outcome [7]: inactive | outcome [8]: inactive | AC50 [9]: 49.8 µM (active) | outcome [10]: inactive | outcome [11]: inactive | AC50 [12]: 93.5 µM (active) | AC50 [18]: 75.9 µM (active) | outcome [13]: inactive | outcome [14]: inactive | outcome [15]: inactive | AC50 [16]: 84.2 µM (active) | outcome [17]: inactive | outcome [19]: inactive

COc1cc(Cl)c(OC)cc1Cl
outcome [1]: inactive | outcome [2]: inactive | outcome [3]: inactive | outcome [4]: inactive | outcome [5]: inactive | outcome [6]: inactive | outcome [7]: inactive | outcome [8]: inactive | outcome [10]: inactive | outcome [11]: inactive | outcome [12]: inactive | outcome [18]: inactive | outcome [13]: inactive | outcome [14]: inactive | outcome [15]: inactive | outcome [16]: inactive | outcome [17]: inactive | AC50 [19]: 2.69 µM (active)

COP(=S)(OC)Oc1ccc([N+](=O)[O-])c(C)c1
outcome [1]: inactive | outcome [2]: inactive | outcome [4]: inactive | outcome [5]: inactive | outcome [6]: inactive | outcome [7]: inactive | outcome [8]: inactive | outcome [9]: inactive | outcome [10]: inactive | outcome [11]: inactive | outcome [12]: inactive | outcome [18]: inactive | outcome [13]: inactive | outcome [14]: inactive | outcome [15]: inactive | outcome [16]: inactive | outcome [17]: inactive
